Laboratory results as given in PubChem BioAssay (NCI).
Several values for one entry are separate records, joined by “and”; a condition that tells them apart may be missing. Equal entries are not always repeated. About 83,000 compounds went through this panel and 20% of them were active in at least one assay; those are over-represented in the sample as a whole.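 96-well plates, one dose, 48 hours. Percent growth reported; active if below 10.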 Activity calls are given as the source filed them.

What was measured:
Assay in all cases: NCI-60 one-dose screen, 48 h (100 = growth as untreated, 0 = no growth, -100 = all killed)
Conditions in all cases: 10 µM unless noted
HCT-15 colon = test system: HCT-15 colon
SNB-75 CNS = test system: SNB-75 CNS
SNB-19 CNS = test system: SNB-19 CNS
U251 CNS = test system: U251 CNS
PC-3 prostate = test system: PC-3 prostate
SK-MEL-5 melanoma = test system: SK-MEL-5 melanoma
UACC-62 melanoma = test system: UACC-62 melanoma
LOX IMVI melanoma = test system: LOX IMVI melanoma
SK-MEL-28 melanoma = test system: SK-MEL-28 melanoma
HT29 colon = test system: HT29 colon

Row | SMILES | growth (HCT-15 colon) | growth (SNB-75 CNS) | growth (SNB-19 CNS) | growth (U251 CNS) | growth (PC-3 prostate) | growth (SK-MEL-5 melanoma) | growth (UACC-62 melanoma) | growth (LOX IMVI melanoma) | growth (SK-MEL-28 melanoma) | growth (HT29 colon)
1 | Cc1ccc(NC(=S)N/C=C(\c2ccccc2)S(=O)Cc2ccccc2)c(C)c1 (stereo unspecified) | 103% (inactive) | 87.2% (inactive) | 100% (inactive) | 87.9% (inactive) | 86% (inactive) | 98.7% (inactive) | 92.2% (inactive) | 102% (inactive) | 112% (inactive) | 
2 | CC(=O)Oc1ccc(C(c2ccc(OC(C)=O)cc2)c2ccccn2)cc1 | 84.3% (inactive) and 76.4% (inactive) | 56.7% (inactive) and 80.9% (inactive) | 104% (inactive) and 98.8% (inactive) |  | 73.6% (inactive) and 68.9% (inactive) | -7.6% (active) | 96.5% (inactive) and 89.4% (inactive) | 90.3% (inactive) and 77.5% (inactive) | 107% (inactive) | 91.8% (inactive) and 87.1% (inactive)
3 | CSc1nc(N)c(N)c(N)n1 | 111% (inactive) | 97.5% (inactive) | 100% (inactive) | 95.8% (inactive) | 71.4% (inactive) | 101% (inactive) | 101% (inactive) | 101% (inactive) | 113% (inactive) | 
4 | Nc1c(Cl)cc2c(c1Br)C(=O)c1ccccc1C2=O | 88.9% (inactive) | 94.2% (inactive) | 88.8% (inactive) | 95.8% (inactive) | 97.7% (inactive) | 89.4% (inactive) | 77% (inactive) | 94.2% (inactive) | 113% (inactive) | 
5 | O=C(O)Cc1cc(=O)[nH]n(-c2ccccc2)c1=O | 107% (inactive) | 91.3% (inactive) | 119% (inactive) | 99.9% (inactive) | 94% (inactive) | 107% (inactive) | 101% (inactive) |  | 110% (inactive) | 
6 | O=C(O)/C=C/C=C/c1ccccc1 | 102% (inactive) and 108% (inactive) | 103% (inactive) and 98.4% (inactive) | 97.1% (inactive) and 100% (inactive) | 106% (inactive) and 96.9% (inactive) | 97.4% (inactive) and 101% (inactive) | 102% (inactive) and 94.7% (inactive) | 96.1% (inactive) and 102% (inactive) |  | 103% (inactive) and 109% (inactive) | 
7 | COc1cc(NCCCCCNC(C)C)c2ncccc2c1 | 96.7% (inactive) and 96.6% (inactive) | 84.2% (inactive) and 73.7% (inactive) | 96.1% (inactive) and 81.2% (inactive) | 94.8% (inactive) and 85.9% (inactive) | 86.3% (inactive) and 89.1% (inactive) | 98.4% (inactive) and 99% (inactive) | 83.7% (inactive) | 87.3% (inactive) and 82.5% (inactive) | 98.5% (inactive) and 98.7% (inactive) | 
8 | Nc1ccccc1SC1CC(=O)N(c2ccc(I)cc2)C1=O (stereo unspecified) |  | 79.8% (inactive) | 96% (inactive) |  | 94.2% (inactive) | 87.9% (inactive) | 82.7% (inactive) |  | 90.8% (inactive) | 93.3% (inactive)
9 | O=C1C=CC(n2cc(F)c(=O)[nH]c2=O)O1 (stereo unspecified) |  | 79.8% (inactive) | 79% (inactive) | 82.2% (inactive) | 92.9% (inactive) | 60.4% (inactive) | 44.5% (inactive) | 54.8% (inactive) | 75.1% (inactive) | 39.4% (inactive)
10 | Cc1cc(=NO)cc(C)n1O |  | 92.6% (inactive) | 103% (inactive) | 113% (inactive) | 102% (inactive) | 112% (inactive) | 102% (inactive) | 99.9% (inactive) | 112% (inactive) | 114% (inactive)
11 | NC(=O)Cc1nc(O)cc(=O)[nH]1 |  | 88.1% (inactive) | 96.9% (inactive) | 89.4% (inactive) | 76.2% (inactive) | 104% (inactive) | 98% (inactive) | 105% (inactive) | 113% (inactive) | 93.2% (inactive)
12 | CC(=O)Nc1ccc(OC(C)=O)cc1 |  | 37.6% (inactive) and 94.3% (inactive) | 35.2% (inactive) and 111% (inactive) |  | 11.5% (inactive) and 92.8% (inactive) | 92.8% (inactive) | 18.5% (inactive) and 108% (inactive) | -24% (active) and 100% (inactive) | 82.6% (inactive) and 110% (inactive) | 
13 | CS(=O)(=O)c1nsc(N)n1 |  | 93.2% (inactive) | 98.5% (inactive) | 102% (inactive) | 98% (inactive) | 102% (inactive) | 102% (inactive) | 98.2% (inactive) | 109% (inactive) | 101% (inactive)
14 | O=c1[nH]c(=S)[nH]n1C(=S)n1[nH]c(=S)[nH]c1=O |  | 92% (inactive) | 99.9% (inactive) | 93.6% (inactive) | 83.3% (inactive) | 93% (inactive) | 94.4% (inactive) | 95.6% (inactive) | 114% (inactive) | 106% (inactive)
15 | CC(=O)/C(N=Nc1ccc(S(=O)(=O)c2ccc(N=N/C(C(C)=O)=C(/C)O)cc2)cc1)=C(\C)O |  | 97.7% (inactive) | 114% (inactive) | 101% (inactive) | 92.1% (inactive) | 108% (inactive) | 114% (inactive) | 99.1% (inactive) | 113% (inactive) | 102% (inactive)
16 | CCOP(C)(=O)/C(Cc1ccc(OC)c(OC)c1)=N\O (stereo unspecified) |  | 88.7% (inactive) | 105% (inactive) | 107% (inactive) | 106% (inactive) | 96.1% (inactive) | 96% (inactive) | 96.5% (inactive) | 111% (inactive) | 106% (inactive)
17 | CCC(=O)Oc1ccc(OCc2ccccc2)cc1 |  | 98.2% (inactive) and 105% (inactive) | 97.7% (inactive) and 96.5% (inactive) | 87.7% (inactive) and 80.8% (inactive) | 77.6% (inactive) and 58.7% (inactive) | 84.1% (inactive) and 73.6% (inactive) | 81.8% (inactive) and 79.9% (inactive) |  | 122% (inactive) and 111% (inactive) | 98.7% (inactive) and 91.2% (inactive)
18 | Cc1cccc(Cl)c1N |  | 100% (inactive) | 108% (inactive) | 108% (inactive) | 95.5% (inactive) | 110% (inactive) | 103% (inactive) | 98.6% (inactive) | 106% (inactive) | 109% (inactive)
19 | C/C(=C\c1ccccc1)C(O)C(=O)c1nc2ccc([N+](=O)[O-])cc2[nH]c1=O (stereo unspecified) |  | 88.6% (inactive) | 85.5% (inactive) | 83.2% (inactive) | 79.7% (inactive) | 82.6% (inactive) | 72.3% (inactive) |  | 112% (inactive) | 
20 | CCOC(=O)c1ccc(N2C(=O)C(Cl)(c3ccccc3)C2c2ccco2)cc1 (stereo unspecified) |  | 82.3% (inactive) | 76.4% (inactive) | 79.1% (inactive) | 85.9% (inactive) | 70.4% (inactive) | 72.1% (inactive) | 77% (inactive) | 88.3% (inactive) | 78.9% (inactive)
21 | CC(C)=NOC(C)C(=O)O (stereo unspecified) |  | 97.9% (inactive) | 108% (inactive) | 104% (inactive) | 92.9% (inactive) | 107% (inactive) | 89.4% (inactive) | 97.4% (inactive) | 113% (inactive) | 110% (inactive)
22 | CC1(CO)CCCC1NCCNC1CCCC1(C)CO (stereo unspecified) |  | 84.7% (inactive) and 97.9% (inactive) | 102% (inactive) and 103% (inactive) | 106% (inactive) | 90.9% (inactive) and 95% (inactive) | 99.7% (inactive) and 101% (inactive) | 99% (inactive) and 102% (inactive) |  | 104% (inactive) and 108% (inactive) | 91.3% (inactive) and 103% (inactive)
23 | CCCCCCCCCCCCCCCCC(=O)O |  | 101% (inactive) | 105% (inactive) | 98% (inactive) | 104% (inactive) | 100% (inactive) | 101% (inactive) |  | 117% (inactive) | 97.7% (inactive)
